# Results published in PubChem BioAssay AID2061305 (National Center for Advancing Translational Sciences (NCATS), 2025).
# Results filed as inconclusive are left out. Activity calls are given as the source filed them. The call rests on the fitted dose curve; in most records, active means well fitted inhibition curve with a large enough effect; inconclusive means small, poorly fitted or top-dose-only effect; inactive means flat fitted curve, though single readings scatter. Where a SMILES comes first, the peptide text is derived from it. [ ]: non-standard residue; d: D form. The star is where a group is joined. Dolaproine = CO[C@@H]([C@@H]1CCCN1)[C@@H](C)C(=O)O; Dil = CC[C@H](C)[C@H](NC)[C@@H](CC(=O)O)OC; NMe2Val = CC(C)[C@@H](C(=O)*)N(C)C; X1 = C[C@@H](N*)[C@@H](O)c1ccccc1; NMeV = CN[C@H](C(=O)O)C(C)C
# Assay: Identification of antibody-drug conjugate (ADC) payloads which are substrates of ATP-binding cassette drug efflux transporters: ABCB1-HeLa-KB-3-1 cell line
# Settings: KB-3-1 (HeLa derivative) viability, CellTiter-Glo, 48 h
# Text: Antibody-drug conjugates (ADCs) feature an antibody recognizing a specific protein joined to a potent toxic payload. Numerous antibody-drug conjugates have received FDA approval; however, clinical resistance arises. Resistance mechanisms include decreased expression or mutation of the antibody target, impaired payload release, or increased expression of ATP-binding cassette (ABC) efflux transporters associated with multidrug resistance. We therefore sought to characterize the interaction of ABC multidrug transporters with ADC payloads. We performed a high-throughput screen with 27 common ADC payloads using cells lines expressing ABC transporters P-glycoprotein (P-gp, encoded by ABCB1) or ABCG2 (encoded by ABCG2). Confirmatory assays were also performed using cells transfected to express P-gp, ABCG2, or MRP1 (encoded by ABCC1). Several commonly used ADC payloads were substrates of P-gp, including calicheamicin gamma1, monomethyl auristatin E, DM1, and DM4. All the pyrrolobenzodiazepines tested - SJG136, SGD-1882, SG2057, and SG3199 - were substrates of P-gp, ABCG2, and MRP1. […] These findings highlight the risk of transporter-mediated resistance with certain ADC payloads and underscore the importance of selecting payloads that evade ABC transporter recognition in future ADC development.
# HEK-293 cells were transfected with empty vector (pcDNA) or vector containing the human ABCB1 (MDR-19), ABCG2 (R-5), or ABCC1 gene (MRP1) and were maintained in EMEM with 2 mg/mL G418 added to maintain transporter expression. The HeLa derivative KB-3-1 and the P-gp overexpressing KB-8-5-11 subline were maintained in DMEM; KB-8-5-11 additionally received 100 ng/mL colchicine. H460 parental cells were obtained from the Division of Cancer Treatment and Diagnosis Tumor Repository, National Cancer Institute at Frederick, MD and were cultured in RPMI. The ABCG2 expressing subline H460 MX20 was generated by selecting H460 cells in 20 nM mitoxantrone. Media in all cases was supplemented with 10% FBS and 1% penicillin-streptomycin. We explored 27 common ADC payloads, in two orthogonal, paired cell line sets-a drug selected and transfected set for each transporter--to identify substrates of the ABC transporters P-gp and ABCG2. Compounds were sourced from Levena Biopharma (San Diego, CA), Selleck Chem (Houston, TX), ChemieTek (Indianapolis, IN), or Microsource Discovery Systems (Gaylordsville, CT). Screening was performed as previously described. Briefly, cells were plated at a density of 500 cells/well in 1536 well plates with compounds added using a 1536-head pin tool (Kalypsys, San Diego CA). Cells were incubated with cytotoxic drugs and processed with CellTiter Glo reagent (Promega, Madison, WI) to determine viability after 48 hours. P-gp substrates were identified by comparing compound activity between paired sets of low-expressing (sensitive) and over-expressing (resistant) cell lines.
row,Compound,Potency
1,CC[C@H](C)[C@H](NC(=O)[C@H]1CCCCN1C)C(=O)N(C)[C@H](C[C@@H](OC(C)=O)c1nc(C(=O)O)cs1)C(C)C,472 nM (active)
2,CC[C@H](C)[C@@H]([C@@H](CC(=O)N1CCC[C@H]1[C@H](OC)[C@@H](C)C(=O)N[C@H](C)[C@@H](O)c1ccccc1)OC)N(C)C(=O)[C@@H](NC(=O)[C@@H](NC)C(C)C)C(C)C (H-[NMeV]V[Dil][Dolaproine]-X1),0.3 nM (active)
3,COc1cc2cc(C(=O)N3C[C@@H](CCl)c4c3cc(O)c3ccccc43)[nH]c2c(OC)c1OC,1.3 nM (active)
4,COc1cccc2c1C(=O)c1c(O)c3c(c(O)c1C2=O)C[C@@](O)(C(=O)CO)CC3OC1CC(N2CCOC(OC)C2)C(O)C(C)O1 (stereo not given in full),11.8 nM (active)
5,CC[C@H](C)[C@@H]1NC(=O)CNC(=O)[C@H]2Cc3c([nH]c4cc(O)ccc34)S(=O)C[C@H](NC(=O)CNC1=O)C(=O)N[C@@H](CC(N)=O)C(=O)N1C[C@H](O)C[C@H]1C(=O)N[C@@H]([C@@H](C)[C@@H](O)CO)C(=O)N2 (stereo not given in full),5290 nM (active)
6,CC[C@H](C)[C@H](NC(=O)[C@H]1CCCCN1C)C(=O)N(C)[C@H](C[C@@H](OC(C)=O)c1nc(C(=O)N[C@@H](Cc2ccccc2)C[C@H](C)C(=O)O)cs1)C(C)C,0.3 nM (active)
7,CC[C@H](C)[C@@H]([C@@H](CC(=O)N1CCC[C@H]1[C@H](OC)[C@@H](C)C(=O)N[C@@H](Cc1ccccc1)C(=O)O)OC)N(C)C(=O)[C@@H](NC(=O)[C@H](C(C)C)N(C)C)C(C)C (NMe2Val-V[Dil][Dolaproine]F-OH),33.4 nM (active)
8,COc1cc2cc(c1Cl)N(C)C(=O)C[C@H](OC(=O)[C@H](C)N(C)C(=O)CCC(C)(C)S)[C@]1(C)OC1[C@H](C)C1C[C@@](O)(NC(=O)O1)[C@H](OC)/C=C/C=C(\C)C2 (stereo not given in full),0.5 nM (active)
9,CC[C@@]1(O)C(=O)OCc2c1cc1n(c2=O)Cc2cc3ccccc3nc2-1,334 nM (active)
10,CC[C@H](C)[C@@H]([C@@H](CC(=O)N1CCC[C@H]1[C@H](OC)[C@@H](C)C(=O)N[C@H](C)[C@@H](O)c1ccccc1)OC)N(C)C(=O)[C@@H](NC(=O)[C@H](C(C)C)N(C)C)C(C)C,0.2 nM (active)
